# Assays:
# Details in all cases: concentration: 1 μM, replicates: in singlicate; n = 1
# CLK2 = tested on: CLK2
# CLK3 = tested on: CLK3
# CLK4 = tested on: CLK4
# CSF1R-autoinhibited = tested on: CSF1R-autoinhibited
# CSF1R = tested on: CSF1R
# CSK = tested on: CSK
# CSNK1A1L = tested on: CSNK1A1L
# CSNK1A1 = tested on: CSNK1A1
# CSNK1D = tested on: CSNK1D
# CSNK1E = tested on: CSNK1E
# CSNK1G1 = tested on: CSNK1G1
# CSNK1G2 = tested on: CSNK1G2
# CSNK1G3 = tested on: CSNK1G3
# CSNK2A1 = tested on: CSNK2A1
# CSNK2A2 = tested on: CSNK2A2
# CTK = tested on: T1, CTK
# T1 construct: gene MATK
# DAPK1 = tested on: DAPK1
# DAPK2 = tested on: DAPK2
# DAPK3 = tested on: DAPK3
# DCAMKL1 = tested on: T2, DCAMKL1
# T2 construct: gene DCLK1
# 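Further: KINOMEscan kinase panel screen.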
Compound,%Inh (CLK2),%Inh (CLK3),%Inh (CLK4),%Inh (CSF1R-autoinhibited),%Inh (CSF1R),%Inh (CSK),%Inh (CSNK1A1L),%Inh (CSNK1A1),%Inh (CSNK1D),%Inh (CSNK1E),%Inh (CSNK1G1),%Inh (CSNK1G2),%Inh (CSNK1G3),%Inh (CSNK2A1),%Inh (CSNK2A2),%Inh (CTK),%Inh (DAPK1),%Inh (DAPK2),%Inh (DAPK3),%Inh (DCAMKL1)
c1ccc(Oc2ccc(Nc3ccnc4cc(-c5ccc(CNCCN6CCOCC6)o5)ccc34)cc2)nc1 [GW567145],0%,0%,0%,40%,68%,77%,0%,0%,0%,0%,2%,0%,13%,0%,18%,0%,0%,2%,18%,20%
CN(C)Cc1ccc(-c2ccc3c(Nc4ccc(Oc5ccccn5)cc4)ccnc3c2)o1 [GW567148],0%,12%,0%,11%,38%,82%,9%,0%,0%,23%,0%,0%,0%,0%,0%,16%,0%,0%,0%,14%
COc1cc(Nc2nccc(-c3c(-c4cccc(NC(=O)c5c(F)cccc5F)c4)nn4ncccc34)n2)cc(OC)c1OC [GSK327238],0%,0%,2%,55%,100%,98.1%,7%,0%,23%,94.7%,16%,0%,20%,0%,4%,14%,0%,0%,0%,12%
CCn1c(-c2nonc2N)nc2c(C#CC(C)(C)O)ncc(OCCCCN)c21.O=C(O)C(F)(F)F.O=C(O)C(F)(F)F [GSK507274],69%,11%,43%,0%,21%,0%,18%,19%,29%,38%,40%,0%,15%,0%,0%,2%,28%,10%,82%,40%
CCS(=O)(=O)c1ccc(OC)c(Nc2nccc(-c3c(-c4cccc(NC(=O)c5c(F)cccc5F)c4)nn4ncccc34)n2)c1 [GSK326180],0%,9%,21%,0%,24%,17%,0%,0%,7%,35%,15%,4%,15%,0%,0%,0%,9%,0%,9%,3%
Fc1ccc(-c2ncn(C3CCNCC3)c2-c2ccnc(Oc3ccc(-c4ccccc4)cc3)n2)cc1 [SB-245391],11%,32%,0%,8%,12%,14%,71%,93.9%,96.2%,99.5%,30%,78%,49%,0%,7%,37%,14%,5%,22%,10%
COc1ccc(-c2coc3ccc(-c4nnc(SCc5ccc(OC)c(C(F)(F)F)c5)o4)cc23)cc1,1%,0%,18%,7%,0%,16%,0%,0%,0%,0%,0%,24%,0%,22%,24%,10%,15%,0%,0%,38%
Nc1n[nH]c2cnc(-c3ccccc3)cc12 [SB-642124],73%,20%,64%,0%,17%,0%,8%,0%,12%,16%,4%,0%,3%,21%,27%,0%,24%,0%,27%,13%
Nc1ncc(-c2ccc3nccc(-c4ccncc4)c3c2)cc1S(=O)(=O)N1CCOCC1 [GSK1627798],72%,55%,54%,0%,3%,0%,7%,3%,37%,42%,0%,0%,8%,5%,1%,0%,0%,2%,9%,0%
CC(C)(C)c1ccc2nccc(Nc3cccc(O)c3)c2c1 [GW856795],0%,0%,0%,54%,12%,0%,0%,26%,0%,0%,36%,0%,0%,0%,0%,0%,16%,0%,0%,14%
COCCOCCOc1cc2ncc3c4ccc(C#N)cc4[nH]c3c2cc1OC,67%,14%,76%,97.4%,50%,10%,8%,5%,0%,2%,0%,24%,17%,75%,95.3%,0%,0%,7%,15%,20%
O=C(Nc1cccc(-c2nn3ccccc3c2-c2ccnc(Nc3cccc(C(F)(F)F)c3)n2)c1)c1c(F)cccc1F [GSK292658],0%,0%,8%,0%,89%,31%,5%,16%,2%,46%,0%,0%,8%,7%,2%,14%,0%,0%,0%,49%
COC(=O)Nc1nc2cc(Oc3ccc(NC(=O)Nc4cc(C(F)(F)F)ccc4F)cn3)ccc2[nH]1.Cl.Cl [GW681170],8%,0%,61%,0%,67%,0%,0%,0%,6%,0%,10%,6%,18%,0%,72%,0%,51%,0%,9%,11%
COc1ccc(CNC(=O)NC2CCN(c3ccnc(Nc4ccc(F)cc4)n3)CC2)cc1 [GSK1379788],0%,11%,0%,19%,8%,0%,9%,0%,42%,63%,0%,0%,19%,0%,0%,0%,0%,0%,0%,0%
Cc1ccc(C)c(NC(=O)NC2CCN(c3ccnc(Nc4ccc(F)cc4)n3)C2)c1 (stereo not shown) [GSK1379720],0%,0%,0%,25%,0%,0%,0%,0%,6%,11%,0%,15%,12%,0%,0%,0%,0%,0%,0%,6%
Nc1ncnc2c1nc(-c1ccccc1)n2-c1ccccc1 [SKF-97293],28%,25%,20%,22%,7%,22%,0%,0%,10%,23%,4%,14%,7%,0%,13%,42%,0%,0%,17%,0%
CC(=O)N1CCN(c2ccc(Nc3nccc(-c4sc(C(C)C)nc4-c4cccc(NS(=O)(=O)c5cccc(Cl)c5)c4)n3)cn2)CC1 [GSK1660437],0%,0%,17%,0%,36%,95.4%,0%,23%,0%,0%,0%,0%,10%,13%,0%,27%,14%,0%,6%,9%
Cl.Cl.NCC(C(=O)Nc1cc(Br)c(-c2ccnc3[nH]ccc23)s1)c1ccccc1 (stereo not shown) [GSK1269851],100%,39%,61%,0%,28%,0%,19%,0%,35%,28%,0%,4%,35%,79%,73%,7%,0%,0%,15%,9%
COc1cc2c(cc1OCCN1CCNCC1)ncc1c3ccc(C#N)cc3[nH]c21,86%,27%,91.7%,98.4%,51%,12%,0%,40%,8%,0%,0%,0%,4%,63%,92.4%,15%,14%,4%,4%,38%
Oc1cc(Nc2ccnc3cc(I)ccc23)ccc1F [GW552771],51%,0%,9%,23%,23%,0%,16%,0%,20%,16%,0%,0%,0%,23%,0%,6%,0%,0%,30%,0%

# Reference: publication PMC5540273 (PLoS ONE, 2017)
